This note sets out measurements from PubChem BioAssay AID434962 (The Scripps Research Institute Molecular Screening Center, 2010).

Structures are written as SMILES. The whole screen tested about 320,000 compounds, of which about 1,300 (0.41%) were called active.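 The calls were made as follows: active = percent inhibition above the average of all tested compounds plus 3 SD, set per screening campaign (cut at about 16% in these data); inactive = the rest.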 Only a selection was taken, and actives are over-represented in it overall.

The assay deals with Insulin-degrading enzyme (Homo sapiens) (UniProt P14735). Description: human IDE inhibitors in live cells, primary screen, fluorescence polarization, HEK cells, FAbetaB substrate (AID 434962).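 Also: IDE supplied by intact live HEK cells; FP after avidin binding of uncleaved biotin substrate so inhibition keeps polarization high; 0% = DMSO wells and 100% = 60 µM reference IDE inhibitor Ii1.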 The following applies: FAbetaB cleavage, at 5.59 µM, stronger effect = higher value. A general note: Fluorescence polarisation rises when a labelled molecule tumbles more slowly, as on binding a larger partner.
Sequence of Insulin-degrading enzyme (Homo sapiens) (P14735 whole entry, looked up): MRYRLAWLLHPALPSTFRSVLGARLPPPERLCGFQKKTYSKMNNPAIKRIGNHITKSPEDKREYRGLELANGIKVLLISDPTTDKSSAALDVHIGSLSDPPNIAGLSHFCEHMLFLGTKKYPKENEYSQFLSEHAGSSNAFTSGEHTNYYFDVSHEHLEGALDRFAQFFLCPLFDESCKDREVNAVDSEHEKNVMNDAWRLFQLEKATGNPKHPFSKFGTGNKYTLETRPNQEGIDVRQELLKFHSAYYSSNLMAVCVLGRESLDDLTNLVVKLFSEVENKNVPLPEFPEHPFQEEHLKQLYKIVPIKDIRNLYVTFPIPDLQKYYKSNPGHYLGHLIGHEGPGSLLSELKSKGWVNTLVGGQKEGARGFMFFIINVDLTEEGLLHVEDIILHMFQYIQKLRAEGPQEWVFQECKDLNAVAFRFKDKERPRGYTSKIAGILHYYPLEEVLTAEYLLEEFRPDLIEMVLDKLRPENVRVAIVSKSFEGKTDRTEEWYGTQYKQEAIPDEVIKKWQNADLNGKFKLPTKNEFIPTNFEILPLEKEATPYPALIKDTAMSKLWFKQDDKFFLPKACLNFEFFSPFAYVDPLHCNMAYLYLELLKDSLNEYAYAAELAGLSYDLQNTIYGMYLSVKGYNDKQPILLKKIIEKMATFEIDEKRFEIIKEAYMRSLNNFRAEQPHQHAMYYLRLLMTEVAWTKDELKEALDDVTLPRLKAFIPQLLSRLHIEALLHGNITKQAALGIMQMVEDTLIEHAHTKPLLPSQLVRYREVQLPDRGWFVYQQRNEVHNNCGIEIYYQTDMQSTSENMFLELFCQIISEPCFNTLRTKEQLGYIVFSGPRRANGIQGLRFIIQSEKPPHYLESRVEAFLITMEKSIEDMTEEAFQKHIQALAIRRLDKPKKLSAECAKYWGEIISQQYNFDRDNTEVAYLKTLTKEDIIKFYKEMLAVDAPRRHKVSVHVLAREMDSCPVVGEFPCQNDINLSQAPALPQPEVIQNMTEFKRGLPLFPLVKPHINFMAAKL
For orientation: inhibition means the drop in the measured response relative to a control, in per cent. Take `CS(=O)(=O)N(Cc1ccccc1Cl)c1ccc(C(=O)NCc2cccnc2)cc1`: the inhibition is 12.1% (inactive).

Consider `COc1ccc(C2C=C(c3ccc(Br)cc3)Nc3nc(NS(C)(=O)=O)nn32)cc1` (stereo not given), for which the inhibition is 76.7% (active). As for `CCOc1ccc(N(CC(=O)NCCOc2ccccc2OC)S(=O)(=O)c2ccccc2)cc1`, the figure is 4.02% (inactive); as for `CN1CCNC(=O)C1CC(=O)NCCC1=CCCCC1` (stereo not given), 1.39% (inactive); as for `CCCCn1c(SCc2ncc(-c3ccccc3)o2)nc2cc(S(N)(=O)=O)ccc21`, 2.94% (inactive). As for `FC(F)(F)c1ccc2c3n(nc2c1)CCN=C3c1ccc(Cl)cc1`, the inhibition is 1.01% (inactive). In the case of `CCn1c(O)c(N=NC2=NC(=O)CS2)c2cc(C)ccc21`, the inhibition is 5.14% (inactive). Next, `O=C(Nc1cccc(NC(=O)N2CCN(c3ccccc3)CC2)c1)N1CCN(c2ccccc2)CC1`: 3.98% (inactive); `O=C(NNS(=O)(=O)c1c(F)cc(F)c(Cl)c1F)C12CC3CC(CC(C3)C1)C2`: -2.1% (inactive). For `CCC(C)N(C(=O)COC(=O)c1nc(Cl)ccc1Cl)C1CCS(=O)(=O)C1` (stereo not given), the inhibition was 1.33% (inactive). As to `Cc1cccc2sc(N(CCCN(C)C)C(=O)CCS(=O)(=O)c3ccccc3)nc12`, the inhibition is 1.58% (inactive). `CC(=O)[C@@]12O[C@@H]1C[C@H]1[C@@H]3CC[C@H]4C[C@@H](O)CC[C@]4(C)[C@H]3CC[C@@]12C`: the inhibition is 0.23% (inactive). As for `CS(=O)(=O)N(Cc1ccc(Cl)cc1)c1ccc(C(=O)NCCSCc2ccco2)cc1`, the inhibition was 2.58% (inactive). Next, `CC[C@H]1OC(=O)[C@H](C)[C@@H](O[C@H]2C[C@@](C)(OC)[C@@H](O)[C@H](C)O2)[C@H](C)[C@@H](O[C@@H]2O[C@H](C)C[C@H](N(C)C)[C@H]2O)[C@](C)(O)C[C@@H](C)[C@@H]2N[C@@H](COCCOC)O[C@H]([C@H]2C)[C@]1(C)O`: -4.09% (inactive); `CN1C(=O)/C(=C/C=C2\SCCN2C)OC1=S`: 25.2% (active). As for `O=C(CCN1C(=O)COc2ccccc21)NCCCN1CCN(c2ccc(F)cc2)CC1`, the figure is -5.39% (inactive); as for `C=CCSc1nc2c(c(=O)[nH]c(=O)n2C)n1Cc1ccccc1`, -11.6% (inactive). As for `COc1ccc(C)cc1NC(=O)c1cc(-c2ccccc2)nc2c1cnn2C(C)C`, the figure is 1.05% (inactive).

For `CCn1c(C)c(C)c2cc(C(=O)N3CCN(c4cccc(C)c4C)CC3)ccc21`, the inhibition was -0.11% (inactive). Regarding `Cc1cc2nc3c(=O)n(Cc4ccccc4)c(=O)[nH]c3nc2cc1N`, the inhibition is 20.4% (active). In the case of `O=C(NCCc1c[nH]c2ccccc12)C1CCN(Cc2ccc(Br)cc2)CC1`, the inhibition was -4.77% (inactive). For `O=C(Nc1sc2c(c1C(=O)O)CCC2)c1ccccc1F`, the inhibition is -2.01% (inactive). As for `COc1ccc(NC(=O)C(C)SCc2ccccc2)cc1` (stereo not given), the figure is -4.67% (inactive). `O=C(Nc1ccc(O)cc1)c1ccc(NC(=O)c2ccco2)cc1`: the inhibition was 3.06% (inactive). Next, `Cc1ccnc(-n2sc3ccccc3c2=O)n1`: 57.8% (active); `Cc1cccc(C)c1NC(=O)COC(=O)c1ccccc1O`: 3.87% (inactive). Next, `COc1ccc(/C=C2\SC(=S)N(CCC(=O)Nc3cccc(C(=O)O)c3)C2=O)cc1OC`: 1.95% (inactive); `Cc1cccn2c(=O)c(/C=C(\C#N)C(N)=O)c(N3CCCCCC3)nc12`: 15.9% (inactive); `Cc1cccc(N2CCN(C(=O)c3cccc(N4C(=O)C5C6C=CC(C6)C5C4=O)c3)CC2)c1C` (stereo not given): 44.4% (active).

As to `CN(C)CCCNC(=O)/C=C/c1ccc(OCc2c(F)cccc2Cl)cc1`, the inhibition is 5.4% (inactive). Next, `O=C(CNC(=O)c1ccco1)NNC(=O)c1ccc(Br)cc1`: 2.95% (inactive). On to `Cc1ccccc1CN(c1ccc(C(=O)NCC2CCCO2)cc1)S(C)(=O)=O` (stereo not given), for which the inhibition is 10.1% (inactive). As for `COc1cc(C(=O)Nc2cc(C(F)(F)F)ccc2-n2cncn2)cc(OC)c1OC`, the figure is -10.1% (inactive). As for `CCCc1nc(SCC(=O)Nc2ccc(S(=O)(=O)N(C)C)cc2)c2ccccc2n1`, the figure is 38.4% (active). Regarding `O=C(CN1C(=O)C2C3CCC(C3)C2C1=O)Oc1ccc2ccccc2c1` (stereo not given), the inhibition was -0.24% (inactive). For `O=C(/C=C/c1ccc(N2CCOCC2)cc1)c1ccccc1`, the inhibition is 20.5% (active). Next, `CNC(=O)c1ccsc1NC(=O)c1ccc(S(=O)(=O)N2CCOCC2)cc1`: 6.05% (inactive); `CN(C)c1ccc(/C=C2\NC(=S)N(Cc3ccccc3)C2=O)cc1`: 99.8% (active). As for `CCCCN(C(=O)CSCC(=O)Nc1ccc(OC)cc1)c1c(N)n(CCC)c(=O)[nH]c1=O`, the figure is -1.31% (inactive); as for `COc1ccccc1C(=O)OCC(=O)Nc1cccc(S(=O)(=O)NC2=NCCCCC2)c1`, 0.13% (inactive); as for `COc1cccc(CNC(=O)C2CCCN(c3ncnc4c3nc3n4CCCCC3)C2)c1` (stereo not given), 8.69% (inactive). Turning to `COc1ccc(N2CCN(C(=O)/C(C#N)=C/c3ccccc3)CC2)cc1`, the inhibition is 17.7% (active). Next, `CC1=CC(C)(C)Nc2ccc(OC(=O)CN3C(=O)C4CCCCC4C3=O)cc21` (stereo not given): 23.6% (active); `Cc1cc2c(cc1S(=O)(=O)NCc1ccc(Cl)cc1)OCC(=O)N2`: 5.28% (inactive). `O=C(Oc1ccc(Br)cc1)c1cccnc1`: the inhibition is 1.44% (inactive). For `Cc1c(NC(=O)C(C)OC(=O)c2cc3c4ccccc4n(C)c3s2)c(=O)n(-c2ccccc2)n1C` (stereo not given), the inhibition is -0.34% (inactive). For `Cc1cc2[nH]ncc2cc1NC(=S)NC(=O)c1ccccc1`, the inhibition was -2.99% (inactive). As for `O=C(O)/C=C/c1ccc(OCCCF)cc1`, the figure is -0.17% (inactive). As for `CCCN(CCC)S(=O)(=O)c1ccc(C(=O)N2CC3CCC(CC3)C2)cc1`, the figure is -1.85% (inactive); as for `C=CCC1=C/C(=C\c2c(N)n3nc(CC(=O)N4CCOCC4)sc3nc2=O)C=C(OC)C1=O`, 68.9% (active); as for `O=C(CSc1ncnc2sccc12)N1CCN(C(=O)c2cccs2)CC1`, 3.13% (inactive). As for `O=C(NCCC1CCCCN1S(=O)(=O)c1ccccc1)C(=O)NCC1CCCO1` (stereo not given), the figure is 3.94% (inactive); as for `CC1(C)Cc2cccc(OCC(=O)NCc3ccccc3)c2O1`, 0.56% (inactive); as for `COc1ccccc1N(CC(=O)Nc1ccc(C(F)(F)F)cc1)S(C)(=O)=O`, -2.79% (inactive).

Consider `CN(c1ccccc1)c1ccc(/C=c2\s/c(=C(/C#N)C(=O)C(C)(C)C)n(Cc3ccco3)c2=O)cc1`, for which the inhibition is 31% (active). Turning to `Clc1ccccc1-c1cc(COc2ccc3ccccc3c2)no1`, the inhibition is 3.18% (inactive). As for `COc1ccc(-c2onc3ccc(C(C)=O)cc23)cc1`, the figure is -1.49% (inactive); as for `Cc1ccc2nc(/C(C#N)=C\c3ccc(OC(=O)c4cccs4)cc3)[nH]c2c1`, 6.77% (inactive). As for `O=C1CCN(CCCc2ccccc2)CCN1CCO`, the inhibition is 9.53% (inactive). As to `CCOc1ccccc1Nc1nnc(SCC(=O)Nc2cc(C)on2)s1`, the inhibition is 3.25% (inactive). `C=CCOc1cccc(C2C(C(=O)c3ccc(C)o3)=C(O)C(=O)N2c2nnc(C)s2)c1` (stereo not given): the inhibition is 24% (active). As to `CCCOC(=O)Cc1c(O)c2ccccc2[nH]c1=O`, the inhibition is 1.56% (inactive).

Take `Cc1ccc(S(=O)(=O)N2CCN(CC(=O)N/N=C/c3ccc(Br)s3)CC2)cc1`: the inhibition is 2.15% (inactive). As for `CC1C(=O)Nc2ccc(S(=O)(=O)N3CCN(c4ccccc4F)CC3)cc2NC1=O` (stereo not given), the figure is 1.3% (inactive). As for `C/C(=C/c1ccccc1)C(=O)N1CCN(c2ccccc2)CC1`, the figure is -2.17% (inactive). Next, `O=C(Nc1ccnn1C1CCN(C/C=C/c2ccc(F)cc2)CC1)C1CCCC1`: -2.53% (inactive); `CC(=O)NCCc1ccc(S(=O)(=O)N(C)C2CCS(=O)(=O)C2)cc1` (stereo not given): -0.05% (inactive). Turning to `CCOc1ccc(NC(=O)c2ccc(NC(=O)C3CCCO3)cc2)cc1` (stereo not given), the inhibition is 3.26% (inactive). As for `O=C(c1cccnc1)N(c1cc2sc(=O)oc2c2ccccc12)S(=O)(=O)c1ccccc1`, the figure is 20.4% (active). Consider `COc1cc(/C=C2\C(=N)N3N=C(CC(=O)N4CCOCC4)SC3=NC2=O)cc(OC)c1OC`, for which the inhibition is -4.67% (inactive). In the case of `N#C/C(=C\c1ccc(O)c(O)c1)C(=O)NCc1ccccc1`, the inhibition is 30.2% (active). Next, `O=C(Cn1[nH]c(=O)c2ccccc2c1=O)Nc1cccc(-c2nnc3n2CCCCC3)c1`: 7.74% (inactive); `COc1ccc(CNC(=O)/C(C#N)=C/c2cccc(OC)c2OC)cc1`: 2.96% (inactive); `N#CCc1ccc(OC(=O)c2cccnc2)cc1`: -4.29% (inactive). Next, `Cc1c(C(=O)Nc2cccc(S(=O)(=O)N3CCOCC3)c2)oc2ccccc12`: -1.96% (inactive); `COc1ccc(Br)cc1C(=O)Nc1cccc(C)c1C`: 2.56% (inactive). Take `Cn1ncc2c(N3CCCCC3)nc(NCCCO)nc21`: the inhibition was 4.87% (inactive). As for `CCCn1c(N)c(C(=O)CSc2nc3ccccc3c(=O)n2-c2ccc(OC)cc2)c(=O)[nH]c1=O`, the figure is -10.9% (inactive). Next, `O=C(OCC(=O)N1CCCCC1)c1ccc(OC(F)(F)F)cc1`: 7.21% (inactive); `Cc1ccccc1Nc1nnc(SCC(=O)c2cc3ccccc3o2)s1`: 18.7% (active). As for `O=C(CCc1nnc(Cc2ccc3c(c2)OCO3)o1)NCCc1ccccc1Cl`, the figure is 0.48% (inactive). As for `CC(C)OCCCNC(=S)N1CCC(C(=O)c2ccc3c(c2)OCCO3)CC1`, the inhibition is 7.22% (inactive).

Turning to `CCN(CC)C(=O)CSC(Nc1cccc(F)c1)=C(C#N)C#N`, the inhibition is 31.4% (active). As for `CC1(C)Cc2cccc(OCC(N)=O)c2O1`, the figure is -2.75% (inactive). As for `Brc1ccc(C2=CC(c3ccco3)n3ncnc3N2)cc1` (stereo not given), the inhibition was 5.82% (inactive). Next, `O=C(C1=C[C@H](c2coc3ccccc3c2=O)C[C@H](OCc2ccc(CO)cc2)O1)N1CCN(Cc2ccccc2)CC1`: 18.4% (active); `Cc1ccc(-c2cc(C(=O)N3CCc4ccccc4C3)no2)cc1`: -0.51% (inactive). With `O=C(COc1ccc(S(=O)(=O)N2CCOCC2)cc1Cl)N1CCOCC1`, the inhibition is 0.54% (inactive). On to `Cc1cc(C)c(/C=C2\C(=O)Nc3ccccc32)[nH]1`, for which the inhibition is 66.2% (active). For `COc1cccc(-n2c(Cc3cc(=O)[nH]c(=O)[nH]3)nnc2SCC(=O)Nc2ccccc2)c1`, the inhibition was 2.57% (inactive).
